Compound activity (PubChem)
KB-3-1 tox = kills parental KB-3-1 adenocarcinoma cells; Potency, µM (titrated, usually from 46.1 µM), hits mostly cytotoxic; 400,000 tested, 1.4% active; AID 1347075; KB-3-1 viability, CellTiter-Glo ATP luminescence, 72 h; further: potency means the concentration at half of the fitted maximal effect; nearly all actives have a fitted effect of over 60% in size
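Cytotoxicity measured as CellTiter-Glo luminescence after 72 h at 37 C. Compound titrations were pinned onto drug-naive KB-3-1 parental adenocarcinoma cells grown in DMEM with 10% FBS, and normalized data fitted to concentration-response curves.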
KB-V1 cytotox = KB-V1 MDR subline cytotoxicity | AID 1347076 | Potency, µM (top dose mostly 46.1 µM), actives largely listed as cytotoxic | KB-V1 MDR cells viability, CellTiter-Glo, 72 h | 400,000 tested, 3.4% active; further: potency means the concentration at half of the fitted maximal effect; nearly all actives have a fitted effect of over 60% in size
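Following 72 h at 37 degrees C with compound, KB-V1 cell viability was read by CellTiter-Glo luminescence, medium being phenol-red-free DMEM plus 10% FBS; concentration-response parameters came from normalized, curve-fitted qHTS data.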
HT1080 IDH1KD tx = HT-1080 IDH1 knockdown cell toxicity (counter line); Potency, µM (series often up to 46.1 µM), for inactives: at the top dose activity, negative = toxicity, hits mostly cytotoxic; AID 686971; HT-1080 IDH1 knockdown viability, ATP luminescence, 48 h; 360,000 tested, 2% active;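 further: potency means the concentration at half of the fitted maximal effect; 0% = DMSO wells and -100% = cell-free medium wells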
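Knockdown cells (IDH1KD HT-1080) received compounds 2 h after plating at 750 cells/well and were kept 48 h at 37 °C in 5% FBS RPMI. A CellTiter-Glo luminescence read gave % activity for curve fitting.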
HT1080NT lethal = kills 2HG-producing HT-1080-NT fibrosarcoma cells; AID 686970; Potency, µM (series often up to 46.1 µM), for inactives: at the highest dose activity, negative = less viability, most hits filed as cytotoxic; HT-1080-NT fibrosarcoma viability, CellTiter-Glo ATP luminescence, 48 h; 360,000 tested, 1.6% active;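 further: NT is the 2HG producing partner of a matched IDH1 knockdown line; potency means the concentration at half of the fitted maximal effect; 0% = DMSO-treated cells and -100% = media-only wells without cells; nearly all actives have a fitted effect of over 55% in size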
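Viability by CellTiter-Glo luminescence after 48 h compound exposure at 37C of HT-1080-NT cells (750/well, RPMI, 5% FBS). % activity scaled between DMSO wells and medium-only wells, then curve-fitted and categorized by curve class.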
IL1B secr inh = inhibitors of inflammasome signaling (IL-1 beta secretion); 360,000 tested, 4.7% active; THP-1 LPS/ATP IL-1B secretion, AlphaLISA, 16 h; hits give low values; activity change, % at 57.5 µM; in the data active means activity change below about -50%; inconclusive means mostly about -30% to -49%
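Secreted IL-1B measured by AlphaLISA bead assay after 16 h compound exposure of THP-1 cells; compounds (final up to 57.5 uM) added 1 h before LPS (250 ng/mL) and ATP (1.25 mM) stimulation; lower signal means less secretion.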
* marks the source's active call; other numbers are inactive results; i = inactive; ? = inconclusive; / = no result shown; [ ] = dose if it differs, or a comment. A selection: hits, their analogues and other compounds. The true share with any hit is near 8.8%. Unless noted, the call rests on the fitted dose curve; in most records, active means well fitted curve in the direction sought with a large enough effect; inconclusive means small, poorly fitted or top-dose-only effect, or another doubt; inactive means no such curve, though single readings can be large; an effect the other way counts as inactive or inconclusive. Unless noted, on the % scale 0 is the no-effect control and ±100 the full control effect.

SMILES	KB-3-1 tox	KB-V1 cytotox	HT1080 IDH1KD tx	HT1080NT lethal	IL1B secr inh
Cc1ccc(NC(=O)c2ccc(C)c(S(=O)(=O)N3CCOCC3)c2)nc1	i	15µM*	21%	4%	-7
CC1(c2nnnn2C2CCCCC2)CCC(=O)N1Cc1ccc2c(c1)OCO2 (stereo not drawn)	i	i	23%	20%	41
Cn1cnc2c(NCc3ccco3)ncnc21	i	i	4%	5%	-6
CS(=O)(=O)c1ccc(C(=O)OCC(=O)NC(=O)NC2CCCCC2)cc1[N+](=O)[O-]	?	i	/	/	/
COc1ccc(CNC(=O)C2CCCN(C(=O)c3cnn(-c4ccc(F)cc4)c3-n3cccc3)C2)cc1 (stereo not drawn)	?	13µM*	/	/	/
Cc1ccc(S(=O)(=O)c2cn(Cc3ccccc3Cl)c3ccc(F)cc3c2=O)cc1	i	i	/	/	/
CCOc1ccc(CCN2C(=O)C(=O)N([C@@H](CC(C)C)CN3CCC[C@@H]3CN3C(=O)C(=O)NC[C@@H]3Cc3ccccc3)C[C@@H]2Cc2ccc(O)cc2)cc1	?	i	-9%	-10%	-52*
O=C1CC(=O)OC(c2ccc([N+](=O)[O-])cc2)O1	i	?	4.6µM*	16µM*	-55*
O=C(O)C1=C[C@H](c2ccc(F)cc2)C[C@H](OCCCCO)O1	i	i	-2%	-1%	-8
Cc1ccc(C(=O)Nc2ccc(SC(F)F)cc2)s1	i	?	-16%	-3%	-59*
COc1ccc2nc(N/C(N)=N/C(=S)Nc3c(C)cccc3C)nc(C)c2c1	?	?	1%	-6%	-63*
O=C(Cc1cccc(NC(=O)C2CCN(C(=O)C3CCC3)CC2)c1)Nc1cccc(C(=O)N2CCCC2)c1	i	i	1%	-3%	13
N#CC(C#N)=Cc1cn(-c2ncc(C(F)(F)F)cc2Cl)c2ccccc12	i	?	19%	?	4
CC(=O)Nc1ccc(CN2CCc3c([nH]c4ccccc34)C2C(C)(C)C)cc1 (stereo not drawn)	i	i	-25%	-6%	28
Cc1cccc(OC(=O)c2cc(-c3ccc4c(c3)OCCO4)on2)c1C	i	i	/	/	/
COc1cc(/C=C/C(=O)OCC(=O)NCc2ccco2)ccc1O	23µM*	?	-19%	-15%	2
Cc1ccc(Nc2nc(N)nc(CN3CCN(Cc4ccc5c(c4)OCO5)CC3)n2)cc1Cl	21µM*	?	-18%	?	?
COc1ccc(OCc2cccc(C(=O)Nc3ccc(CN4CCCCC4)cc3)c2)cc1	?	i	-19%	-1%	-16
O=C(Nc1ccccc1)N1CCc2c([nH]c3ccccc23)C1C(F)(F)F (stereo not drawn)	i	?	-14%	?	-93*
COc1ccc(C(=O)CCNc2ccc3c(c2)OCCO3)cc1	i	i	-7%	4%	-53*
CC(C)[C@H](NC(=O)CCCn1nnc2ccccc2c1=O)C(=O)O	i	i	10%	-1%	-73*
Cc1cccc(/C=C/c2cccs2)n1	2.3µM*	i	/	/	/
COc1ccc2c(c1)nc(N)n2Cc1ccccc1	i	i	0%	-9%	-98*
CCOc1ccccc1OCC(=O)Nc1ccc(N2CCCCC2)cc1	i	?	3%[9.24 µM]	?	-79*
COc1ccc(N2CCN(C(CNC(=O)c3c(F)cccc3F)c3ccc4c(c3)OCO4)CC2)cc1 (stereo not drawn)	i	i	/	/	/
COc1ccc(-n2nc(C(=O)c3cccs3)cc(-c3nc4ccccc4[nH]3)c2=N)cc1	?	16µM*	-21%	-6%	?
c1ccc2c(N3CCCC3)nc(-c3ccncc3)nc2c1	i	i	-4%	-2%	-80*
Cc1cccc(-c2nc3c4c(-c5ccccc5)c(-c5ccccc5)oc4ncn3n2)c1	i	i	/	/	/
COc1ccc(OC)c(NC(=O)C(C)Oc2ccc(Br)cc2)c1 (stereo not drawn)	i	i	-5%	1%	1
O=C(Nc1ccc(-n2cccn2)cc1)C1CCCCN1Cc1cccc2c1OCO2 (stereo not drawn)	4.1µM*	?	?	?	28
